Source: PMC11062922 (Nature Chemical Biology, 2023)
Where two headings read alike, the source gives them in different places.

Assays:
Design in all cases: species or system human, MV4-11 + K-562 + COLO205 + SK-N-BE2 + OVCAR-8
AURKB = conditions: read-out: apparent Kd, n = 1
CDC42BPB = conditions: read-out: apparent Kd, n = 1
CDK2 = conditions: read-out: apparent Kd, n = 1
MARK2 = conditions: read-out: apparent Kd, n = 1
NUAK2 = conditions: read-out: apparent Kd, n = 1
PAK6 = conditions: read-out: apparent Kd, compound concentrations: 100 nM and 1000 nM (sheet 'Samples'), n = 1
PRKCA = conditions: read-out: apparent Kd, n = 1
RPS6KA3 = conditions: read-out: apparent Kd, n = 1
MAP3K11 = conditions: read-out: apparent Kd, n = 1
PIK3CD = conditions: read-out: apparent Kd, n = 1
BUB1 = conditions: read-out: apparent Kd; compound concentrations:100 nM and 1000 nM (sheet 'Samples'); n = 1
TTK = conditions: read-out: apparent Kd, n = 1
MAPK14 = conditions: read-out: apparent Kd, n = 1
BTK = conditions: read-out: apparent Kd; compound concentrations: 100 nM and 1000 nM (sheet 'Samples'), CATDS: 1.9599592223560901E-2; n = 1
RPS6KB1 = conditions: read-out: apparent Kd, n = 1
PKN2 = conditions: read-out: apparent Kd, n = 1
LCK = conditions: read-out: apparent Kd; compound concentrations:100 nM and 1000 nM (sheet 'Samples'); n = 1
[1] = compound concentrations:100 nM and 1000 nM (sheet 'Samples')

O=C(O)C(F)(F)F.O=c1[nH]ccc2nc(N[C@@H]3CCNC3)nc(Nc3ccc4c(c3)S(=O)(=O)CC4)c12 [GSK2181306A]
potency estimated from few doses (AURKB; compound concentrations: 100 nM and 1000 nM (sheet 'Samples'), CATDS: 8.4552521896549809E-3): 1530 nM | potency estimated from few doses (CDC42BPB; compound concentrations: 100 nM and 1000 nM (sheet 'Samples'), CATDS: 8.6780352700712906E-3): 1380 nM | potency estimated from few doses (CDK2; compound concentrations: 100 nM and 1000 nM (sheet 'Samples'), CATDS: 1.3422730745161799E-2): 398 nM | potency estimated from few doses (MARK2; compound concentrations: 100 nM and 1000 nM (sheet 'Samples'), CATDS: 1.1093040316995199E-2): 635 nM | potency estimated from few doses (NUAK2; compound concentrations: 100 nM and 1000 nM (sheet 'Samples'), CATDS: 1.3760463216936501E-2): 376 nM | potency estimated from few doses (PAK6; CATDS: 8.7541295114789697E-3): 1330 nM | potency estimated from few doses (PRKCA; compound concentrations: 100 nM and 1000 nM (sheet 'Samples'), CATDS: 1.32180266874378E-2): 412 nM | potency estimated from few doses (RPS6KA3; compound concentrations: 100 nM and 1000 nM (sheet 'Samples'), CATDS: 9.3639610273777898E-3): 1050 nM

COc1cc(Nc2nccc(-c3cnn4ncccc34)n2)cc(OC)c1 [GW801372X]
potency estimated from few doses (MAP3K11; compound concentrations: 100 nM and 1000 nM (sheet 'Samples'), CATDS: 1.8293530288082401E-2): 1660 nM | potency estimated from few doses (PIK3CD; compound concentrations: 100 nM and 1000 nM (sheet 'Samples'), CATDS: 4.4256260948390198E-2): 135 nM

CC(C)Oc1ccc2c(-c3ccnc(Nc4ccc(N5CCN(C)CC5)cc4)n3)cnn2n1 [GW696155X]
potency estimated from few doses (BUB1): 853 nM | potency estimated from few doses (NUAK2; [1]): 600 nM

NS(=O)(=O)c1ccc(N/N=C2\C(=O)Nc3ccc4ncccc4c32)cc1 [GW305178X]
potency estimated from few doses (CDK2; compound concentrations: 100 nM and 1000 nM (sheet 'Samples'), CATDS: 0.10178285521581799): 134 nM | potency estimated from few doses (TTK; compound concentrations: 100 nM and 1000 nM (sheet 'Samples'), CATDS: 4.7574405243594603E-2): 1130 nM

Cl.Nc1nc(-c2ccc3c(c2)C(=Cc2cc(Br)c(O)c(Br)c2)C(=O)N3)cs1 [GW407323A]
potency estimated from few doses (CDK2; compound concentrations: 100 nM and 1000 nM (sheet 'Samples'), CATDS: 3.5649543484101501E-2): 720 nM | potency estimated from few doses (TTK; compound concentrations: 100 nM and 1000 nM (sheet 'Samples'), CATDS: 2.7527023575449099E-2): 2150 nM

NS(=O)(=O)c1ccc(N/N=C2\C(=O)Nc3ccc(-c4cnco4)cc32)cc1 [GW276655_KCGS]
potency estimated from few doses (CDK2; [1]): 983 nM

CCC(CC)(CC)n1cnc2c(N)ncnc21 [SKF-97620]
potency estimated from few doses (MAPK14; compound concentrations: 100 nM and 1000 nM (sheet 'Samples'), CATDS: 3.1976912509304997E-2): 857 nM | potency estimated from few doses (PIK3CD; compound concentrations: 100 nM and 1000 nM (sheet 'Samples'), CATDS: 0.27263149415517701): 20.5 nM

O=C(Nc1n[nH]c2nc(-c3ccccc3O)ccc12)C1CC1 [SB-711880]
potency estimated from few doses (MAP3K11; [1]): 1520 nM | potency estimated from few doses (MARK2; [1]): 2380 nM

Cl.Cn1cc(C2=C(c3c4n(c5ccccc35)CCNC4)C(=O)NC2=O)c2ccccc21 [RO0318365-001]
potency estimated from few doses (PRKCA; compound concentrations: 100 nM and 1000 nM (sheet 'Samples'), CATDS: 4.6045234882761202E-2): 2150 nM

COc1cc[nH]c1/C=C1\C(=O)Nc2ccc(F)c(C#C[C@@H](O)[C@@H](N)[C@@H](C)O)c21 [RO0283120-000]
potency estimated from few doses (MARK2; [1]): 803 nM | potency estimated from few doses (TTK; [1]): 1180 nM

CN(C)c1ccc2c(c1)/C(=C/Nc1ccc(S(N)(=O)=O)cc1)C(=O)N2 [GW416469X]
potency estimated from few doses (PIK3CD; compound concentrations: 100 nM and 1000 nM (sheet 'Samples'), CATDS: 0.23489654545894101): 138 nM

COc1ccc(Nc2nccc(NCCNC(=O)Nc3cc(C)ccc3C)n2)cc1 [GSK1379899A]
potency estimated from few doses (PIK3CD; compound concentrations: 100 nM and 1000 nM (sheet 'Samples'), CATDS: 0.14570623002858099): 175 nM

Nc1nccc(-c2ccc3c(N)n[nH]c3c2)n1 [GSK1034945A]
potency estimated from few doses (MARK2; [1]): 1440 nM

Cl.Cn1c(=O)c(Cc2ccccc2F)cc2cnc(NC3CCOCC3)nc21 [RO3305377-001]
potency estimated from few doses (BTK): 1180 nM | potency estimated from few doses (MAPK14; compound concentrations: 100 nM and 1000 nM (sheet 'Samples'), CATDS: 8.5761159080735103E-2): 105 nM | potency estimated from few doses (PAK6; CATDS: 1.7508305071041501E-2): 1640 nM

Nc1nc(-c2ccc3c(N)n[nH]c3c2)cc(N2CCCC(NC(=O)c3ccccc3)C2)n1 (centres unmarked) [GSK2286775B]
potency estimated from few doses (AURKB; [1]): 414 nM

CNCC1CCn2c(c(C3=C(c4cn(C)c5ccccc45)C(=O)NC3=O)c3ccccc32)C1 (centres unmarked) [RO0318676-000]
potency estimated from few doses (CDK2; compound concentrations: 100 nM and 1000 nM (sheet 'Samples'), CATDS: 2.9072745389082302E-2): 1540 nM | potency estimated from few doses (PRKCA; compound concentrations: 100 nM and 1000 nM (sheet 'Samples'), CATDS: 0.32206529387914401): 11.4 nM | potency estimated from few doses (RPS6KA3; compound concentrations: 100 nM and 1000 nM (sheet 'Samples'), CATDS: 2.8652335073443402E-2): 1620 nM | potency estimated from few doses (RPS6KB1; compound concentrations: 100 nM and 1000 nM (sheet 'Samples'), CATDS: 3.9813258984907299E-2): 600 nM

CN[C@H](C#Cc1c(F)ccc2c1/C(=C/c1[nH]ccc1OC)C(=O)N2)CO.Cl [RO0283049-001]
potency estimated from few doses (CDK2; compound concentrations: 100 nM and 1000 nM (sheet 'Samples'), CATDS: 2.1826327845386101E-2): 1310 nM | potency estimated from few doses (TTK; compound concentrations: 100 nM and 1000 nM (sheet 'Samples'), CATDS: 1.9624563492428401E-2): 2080 nM

COc1cc[nH]c1/C=C1\C(=O)Nc2ccc([N+](=O)[O-])c(N3CC[C@@H](O)C3)c21 [RO0504985-000]
potency estimated from few doses (CDK2; compound concentrations: 100 nM and 1000 nM (sheet 'Samples'), CATDS: 3.3217097054667903E-2): 1280 nM | potency estimated from few doses (NUAK2; compound concentrations: 100 nM and 1000 nM (sheet 'Samples'), CATDS: 3.1931655972065397E-2): 1490 nM

CC(C)(CO)CNC(=O)c1ccc2c(c1)/C(=N/Nc1ccc(S(N)(=O)=O)cc1)C(=O)N2 [GW301784X]
potency estimated from few doses (CDK2; [1]): 87.1 nM | potency estimated from few doses (TTK; [1]): 983 nM

CCn1c(-c2nonc2N)nc2cncc(C(=O)N3CC[C@H](N)C3)c21.Cl [SB-772077-B]
potency estimated from few doses (BUB1): 1790 nM | potency estimated from few doses (CDC42BPB; [1]): 932 nM | potency estimated from few doses (PKN2; [1]): 73.8 nM | potency estimated from few doses (PRKCA; [1]): 826 nM | potency estimated from few doses (RPS6KB1; [1]): 93.8 nM

COc1cc2ncn(-c3cc(OCc4ccccc4S(C)(=O)=O)c(C#N)s3)c2cc1OC [GSK319347A]
potency estimated from few doses (AURKB; compound concentrations: 100 nM and 1000 nM (sheet 'Samples'), CATDS: 0.10534744790645301): 893 nM

Cl.Cl.NC[C@H](CC1CCCCC1)NC(=O)c1ccc(-c2ccnc3[nH]ccc23)s1.NC[C@H](CC1CCCCC1)NC(=O)c1ccc(-c2ccnc3[nH]ccc23)s1 [GSK1581428A]
potency estimated from few doses (CDC42BPB; [1]): 10.5 nM | potency estimated from few doses (PKN2; [1]): 452 nM | potency estimated from few doses (PRKCA; [1]): 2080 nM | potency estimated from few doses (RPS6KB1; [1]): 179 nM

Cl.Cl.NCC(NC(=O)c1cc(-c2ccnc3[nH]ccc23)cs1)c1ccccc1.NCC(NC(=O)c1cc(-c2ccnc3[nH]ccc23)cs1)c1ccccc1 (centres unmarked) [GSK1229959A]
potency estimated from few doses (CDC42BPB; compound concentrations: 100 nM and 1000 nM (sheet 'Samples'), CATDS: 9.85023329891931E-2): 8.96 nM | potency estimated from few doses (PIK3CD; compound concentrations: 100 nM and 1000 nM (sheet 'Samples'), CATDS: 7.85579878499649E-2): 13.2 nM | potency estimated from few doses (PKN2; compound concentrations: 100 nM and 1000 nM (sheet 'Samples'), CATDS: 3.5150417589149101E-2): 88.5 nM | potency estimated from few doses (RPS6KB1; compound concentrations: 100 nM and 1000 nM (sheet 'Samples'), CATDS: 2.0581414615248698E-2): 679 nM

NS(=O)(=O)c1ccc(NC=C2C(=O)Nc3ccc4ncsc4c32)cc1 [GW589933X]
potency estimated from few doses (AURKB; compound concentrations: 100 nM and 1000 nM (sheet 'Samples'), CATDS: 1.80896314222295E-2): 1370 nM | potency estimated from few doses (CDK2; compound concentrations: 100 nM and 1000 nM (sheet 'Samples'), CATDS: 6.9687110689249002E-2): 65.8 nM | potency estimated from few doses (NUAK2; compound concentrations: 100 nM and 1000 nM (sheet 'Samples'), CATDS: 1.7918277394981801E-2): 1420 nM | potency estimated from few doses (TTK; compound concentrations: 100 nM and 1000 nM (sheet 'Samples'), CATDS: 2.1205991954571499E-2): 817 nM

NS(=O)(=O)c1ccc(N/C=C2\C(=O)Nc3ccc4ncsc4c32)cc1 [GW297361X]
potency estimated from few doses (CDK2; compound concentrations: 100 nM and 1000 nM (sheet 'Samples'), CATDS: 7.9429171662671896E-2): 232 nM | potency estimated from few doses (TTK; compound concentrations: 100 nM and 1000 nM (sheet 'Samples'), CATDS: 3.2979280004825598E-2): 1400 nM

CCn1c(-c2nonc2N)nc2cncc(Br)c21 [SB-738004]
potency estimated from few doses (CDC42BPB; [1]): 1970 nM | potency estimated from few doses (PKN2; [1]): 122 nM | potency estimated from few doses (PRKCA; [1]): 1290 nM | potency estimated from few doses (RPS6KB1; [1]): 360 nM

Cc1occc1-c1nc(N)c(OC[C@@H](N)Cc2c[nH]c3ccccc23)cc1-c1cc2c(C)n[nH]c2cn1 [GSK1660450B]
potency estimated from few doses (CDC42BPB; [1]): 106 nM | potency estimated from few doses (MARK2; [1]): 639 nM | potency estimated from few doses (PIK3CD; [1]): 8.67 nM | potency estimated from few doses (PKN2; [1]): 2110 nM | potency estimated from few doses (PRKCA; [1]): 40 nM | potency estimated from few doses (RPS6KA3; [1]): 861 nM | potency estimated from few doses (RPS6KB1; [1]): 112 nM

Cc1cccc(-c2cc(-c3c[nH]nc3-c3ccccn3)ccn2)c1 [GW679395X]
potency estimated from few doses (LCK): 1330 nM | potency estimated from few doses (MAPK14; [1]): 1290 nM
